VACV E9 pol inh = blocks vaccinia virus processive DNA synthesis. in vitro processive DNA synthesis, absorbance read-out; stronger effect = lower value. normalized absorbance, % (test concentration not listed). 46,000 compounds, 0.94% hits; in the data active = normalized absorbance mostly below about 85%, no sharp cut-off; inactive = mostly above about 86%
Numbers without * were called inactive. The sample as a whole holds a higher share of hits than the screen did.

SMILES	VACV E9 pol inh
Nc1nc2ccccc2n1CCN1CCCCC1	99.9
Nc1ncc(Cc2ccc(Cl)cc2Cl)s1	96.5
CN(C)c1ccc(/C=C2/S/C(=N/O)NC2=O)cc1	99.7
Nc1nonc1NC(=O)CSC1=NCCS1	98.4
CCOC(=O)N1CCN(S(=O)(=O)c2ccccc2)CC1	99.6
CCOC(=O)CSc1nc(C2CC2)cc(-c2ccccc2)c1C#N	99.0
c1ccc(CN2CN=C(Nc3nc4ccccc4s3)NC2)cc1	108.5
CN(C)CCc1cc2c(c3c1ccc1ccccc13)OCO2	11.1*
CCCc1cc(NC(C)c2ccccc2)n2c(nc3ccccc32)c1C#N (stereo unspecified)	100.5
NCCCc1nc2ccc(Cc3ccc4nc(CCCN)[nH]c4c3)cc2[nH]1	77.4
CCc1ccc(Nc2c3c(nc4ccccc24)CCCC3)cc1	91.4
CCCCN(C)S(=O)(=O)c1ccc2oc(C(=O)O)c(C)c2c1	101.1
COc1ccc(Nc2nc(N3CCN(CCO)CC3)nc3c2cnn3C)cc1Cl	38.3*
CCN(CC)CCCC(C)Nc1c2ccc(Cl)cc2nc2ccc(OC)cc12 (stereo unspecified)	14.6*
CC1CCc2[nH]c3ccc(C(=O)O)cc3c2C1 (stereo unspecified)	100.0
CN(C)CCNC(=O)c1cc2c(s1)-c1ccc(Cl)cc1SC2	54.8*
O=C(Oc1ccc(C2=NCCS2)cc1)c1ccccc1Cl	98.9
Cc1cc(=O)[nH]c(/N=C(\N)Nc2ccccc2)n1	100.3
COC(=O)c1sc(SC)c(C#N)c1-c1cccc(Cl)c1	92.3
O=C(O)c1cc(-c2cccs2)nc2ccccc12	91.1
CCN1CCCC1CNC(=O)c1noc2c1COc1ccc(C)cc1-2 (stereo unspecified)	63.3*
Cc1ccc(/C(O)=C/c2nc3ccccc3[nH]c2=O)cc1C	99.5
COC(=O)CNC(=O)c1cn(CC(C)C)c(=O)c2cc(OC)c(OC)cc12	90.7
COc1ccc2c(c1)cc1n2CCN=C1N	90.3
O=C(O)CCC12CC3CC(CC(Br)(C3)C1)C2	96.7
SMILES	VACV E9 pol inh
Cc1cc(NC2c3ncccc3C(=O)N2C2CCCCC2)ccc1Br (stereo unspecified)	105.1
Cc1ccc(NC(=O)Cn2ccn(CCc3ccc(S(N)(=O)=O)cc3)c(=O)c2=O)cc1F	95.6
OC(CNCc1ccccc1)Cn1c2ccc(Cl)cc2c2cc(Cl)ccc21 (stereo unspecified)	99.8
CCOC(=O)c1cc(C)n(CC2CCC(C(=O)Nc3ccccc3)CC2)c1C (stereo unspecified)	96.6
CCOc1ccc2nc(-n3c(C)ccc3C)sc2c1	80.1
CCC1CCCCN1C(=O)C1=CC(c2ccc(OC)cc2)=NS(=O)(=O)N1C (stereo unspecified)	87.4
CCOC(=O)c1cnc(Nc2nc3ccccc3o2)nc1CN1CCN(c2ccccc2)CC1	110.0
CN1CCN(c2nc(-c3ccccc3)c3ccccc3n2)CC1	100.7
CCc1sc2sncc2c1Br	81.0*
COc1cc(OC)cc(C2SC(N)=C(C#N)C(N)=C2C#N)c1 (stereo unspecified)	91.3
COc1ccc(C2=NS(=O)(=O)N(C)C(C(=O)N3CCC(C)CC3)=C2)cc1OC	103.6
Cc1ccccc1C1CC(=O)c2c(ccc3ccccc23)N1 (stereo unspecified)	99.1
Cc1ccc2cc3cc(C(=O)NCCN4CCN(c5cccc(Cl)c5)CC4)sc3nc2c1	104.2
CCN(CC)Cc1cc(C(=O)O)c(-c2ccccc2)o1	97.4
CC(Cc1ccc(O)c(O)c1)C(C)Cc1ccc(O)c(O)c1 (stereo unspecified)	91.6
CCN(CC)C(=O)CSc1nnc(-c2ccccc2Cl)o1	100.0
O=C(CSc1nc2ccccc2[nH]1)Nc1ccccc1Br	96.3
CC(C)CCNC(=O)c1cc(Sc2ccc(F)cc2)nc2ccccc12	91.0
CC(=O)N/C(=C\c1ccc(Cl)cc1)C(=O)NCc1ccccc1	102.4
Cc1cc(-c2nn(C)c(=O)c3ccccc23)cc(C)c1OCC(=O)NN	105.8
COc1ccc(-c2cc(=O)c3c(O)cc(O[C@@H]4O[C@H](CO[C@H]5O[C@H](C)[C@@H](O)[C@H](O)[C@@H]5O)[C@@H](O)[C@H](O)[C@H]4O)cc3o2)cc1O	96.7
O=C(Nc1nc2ccccc2s1)c1cc(Cl)sc1Cl	100.8
O=C(O)c1ccc(-c2ccc(/C=C3\Sc4ccccc4C3=O)o2)cc1	99.7
CN(C)C=Nc1ncc2c([nH]c3ccccc32)c1C#N	88.7*
CCc1nc2c(cnn2-c2ccc(F)cc2)c(=O)n1-c1ccc(OC)c(Cl)c1	101.8
SMILES	VACV E9 pol inh
O=C(Nc1cccc(Cl)c1)n1ncc2cc(Cl)ccc21	84.8
O=C1c2ccccc2CN1Cc1ccccc1	91.2
O=C1c2c(O)ccc(O)c2C(=O)c2c(NCCNCCO)ccc(NCCNCCO)c21	7.8*
O=C(c1ccn(C(=O)c2ccc(Cl)cc2Cl)n1)N1CCCCC1	100.2
O=C(Cc1cccc2ccccc12)NCCN1CCOCC1	107.0
Cc1nc2ccccc2cc1C(=O)NCc1ccccn1	109.1
COc1ncnc2sc(-c3ccccc3)cc12	102.8
COc1cc2c(cc1OC)CN(C(=O)c1ccco1)CC2	102.0
CC1CN(C(=O)NC23CC4CC(CC(C4)C2)C3)c2cc(Cl)ccc2O1 (stereo unspecified)	102.3
Oc1ccc(N=c2cc(-c3ccccc3)oc3ccc(Cl)cc23)cc1	98.0
CN1C(=O)/C(=C/c2cn(CC(=O)N3CCOCC3)c3ccccc23)C(=O)NC1=S	100.1
CCOC(=O)c1cc(-c2ccccc2)n(-c2cccc(C(=O)N3CCCC3)c2)c1C	78.2
CCOC(=O)c1cc(-c2ccccc2)n(-c2ccc(C(=O)O)cc2)c1C	60.6*
CC(C)Nc1cc(Br)c2noc3c2c1C(=O)c1ccccc1-3	100.3
Cc1ccc(S(=O)(=O)/C=C/C#N)cc1	99.4
CNC(=O)c1sc2nc(C)cc(C)c2c1-n1cccc1	97.8
Cc1c(Sc2ccc(Cl)cc2)cnn1C(=O)Nc1cccc(C(F)(F)F)c1	71.4*
Cc1ccnc(NC(=O)c2cc(-c3ccc(C)c(C)c3)n[nH]2)c1	92.4
O=C1NCC(NC(=O)C(F)(F)F)c2cc3c(cc21)OCO3 (stereo unspecified)	94.9
S=c1cc(-c2ccccc2)ss1	84.3
CC(=O)Nc1nc(C2CC2)cc(-c2ccccc2)c1C#N	84.6*
CCOC(=O)c1c(-c2ccccc2)csc1N	94.4
COc1ccc(Nc2cc(C(F)(F)F)ccc2Cl)c(C(=O)O)c1	59.6*
COC(=O)c1ccc(CSC(=N)N)cc1	80.9*
Oc1ccccc1C=Nc1ccc(-c2nc3ccccc3s2)cc1	100.0
SMILES	VACV E9 pol inh
O=C(c1cnoc1)c1cc(Cl)cc(Cl)c1O	94.3
CCN1CCN(CCCNC(=O)c2ccc3nc(/C=C(\O)c4ccc(OC)cc4)c(=O)[nH]c3c2)CC1	47.6*
Cc1cc(=O)oc2c(CN3CCCCC3)c(O)ccc12	99.7
CSc1sc2ccccc2[n+]1C	102.2
CC(C)c1ccc2c(c1)CCC1C(C)(CNC(=O)/C=C/C(=O)O)CCCC21C (stereo unspecified)	81.3*
COc1cc2ccc3c(CCN(C)C)cc(OC)c(OC)c3c2cc1OC	60.9*
CC(C)N1CCN(C(=O)c2ccco2)CC1	104.7
CC(C)(C)C1=NOC(O)(C(F)(F)F)C1 (stereo unspecified)	99.9

Bioassay records: PubChem BioAssay, ICCB-Longwood Screening Facility, Harvard Medical School
